Hits are enriched below; roughly 1.9% of the tested compounds scored in any of these assays.
dFosB activator: activators of mouse delta FosB homodimer; P13346; purified delta FosB, TAMRA-CDK5 oligo fluorescence polarization; percent of positive-control signal above neutral wells; activation, % at 25 µM; 340,000 compounds, 0.99% hits; AID 493131;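 active = mean activation above about 17%, with every replicate also reaching it, limit read from the data, passing the limit was not always enough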
p47phox inh: inhibitors of human p47phox binding; 220,000 compounds, 0.53% hits; P14598; inhibition, % at 24.7 µM; p47phox/p22phox peptide binding, fluorescence polarization, 2 h;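 active = inhibition above about 30%, limit read from the data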
Target sequence (P14598 whole entry, looked up): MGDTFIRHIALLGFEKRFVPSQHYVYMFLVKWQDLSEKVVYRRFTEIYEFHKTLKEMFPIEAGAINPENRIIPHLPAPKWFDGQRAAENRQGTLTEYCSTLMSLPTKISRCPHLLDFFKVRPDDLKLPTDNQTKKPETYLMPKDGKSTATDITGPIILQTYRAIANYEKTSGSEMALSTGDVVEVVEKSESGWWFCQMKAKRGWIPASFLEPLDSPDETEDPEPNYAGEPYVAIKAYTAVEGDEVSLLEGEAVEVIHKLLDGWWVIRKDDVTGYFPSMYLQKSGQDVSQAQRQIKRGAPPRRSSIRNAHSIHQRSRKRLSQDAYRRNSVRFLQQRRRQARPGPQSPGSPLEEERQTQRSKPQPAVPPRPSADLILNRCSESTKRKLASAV
Efa HMGR inh: inhibitors of class II HMG-CoA reductase from Enterococcus faecalis | purified E. faecalis HMGR, NADPH absorbance 340 nm kinetic | inhibition, % at 10 µM | 190,000 compounds, 0.41% hits | AID 1066;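 active = inhibition above a set limit, the median over all tested compounds plus 3 SD, cut at about 9.5% in these data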;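 also: enzyme runs in reverse so mevalonate oxidation gives rising NADPH absorbance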
14-3-3 Bad inh: disrupts binding of bovine 14-3-3 zeta to phospho-Bad peptide. P63103. TR-FRET 14-3-3zeta/Dy647-pBad peptide displacement, 1 h. inhibition, % at 21.7 µM. 220,000 compounds, 0.71% hits. AID 781;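 active = inhibition above about 70%, limit read from the data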
Target sequence (P63103 whole entry, looked up): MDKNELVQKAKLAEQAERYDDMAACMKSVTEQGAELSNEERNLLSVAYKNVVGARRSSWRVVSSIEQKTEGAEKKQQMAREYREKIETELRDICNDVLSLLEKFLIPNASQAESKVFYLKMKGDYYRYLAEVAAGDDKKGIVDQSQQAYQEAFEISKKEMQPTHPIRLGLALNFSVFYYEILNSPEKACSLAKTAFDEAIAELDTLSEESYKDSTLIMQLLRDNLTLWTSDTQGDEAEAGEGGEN
Hits are given with their value; - = inactive; . = not tested or not shown; [ ] = another dose, or the depositor's remark.

SMILES | dFosB activator | p47phox inh | Efa HMGR inh | 14-3-3 Bad inh
CCc1cccc(OCC2Cn3c(nc4c3c(=O)n(C)c(=O)n4C)O2)c1 (stereo not drawn) | - | . | . | .
COC(=O)c1onc(-c2c(Cl)cccc2Cl)c1C(=O)OC | - | 47 | . | -
Cn1cnnc1Sc1ccc(C(=O)OCC(=O)Nc2cc(Cl)cc(Cl)c2)cc1[N+](=O)[O-] | - | - | - | 86[fluorescence artefact?]
O=C(Nc1ccc2oc(-c3ccncc3)nc2c1)c1ccc2c(c1)OCO2 | - | - | . | -
CCN(CC)Cc1cc(O)c(CN(CC)CC)cc1O | - | 46.4 | - | -
Cc1ccc(NC(=O)CN2C(=O)S/C(=C\c3cccn3C)C2=O)cc1 | - | - | - | -
CC(C)(C)c1nc(CN2CCOCC2)cc(CN2CCOCC2)c1O | - | - | - | 79
Cc1ccc(NC(=O)/C(CN(C)C)=N\O)cc1 | - | - | - | 93[fluorescence artefact?]
CCc1nnc(NS(=O)(=O)c2ccc(N)cc2)s1 | - | . | . | .
Cc1cc2nc3c(=O)[nH]c(=O)[nH]c3nc2c([N+](=O)[O-])c1N | - | - | - | 73.2
C#CCn1c(=NC(=O)c2ccc(Br)s2)sc2cc(NC(C)=O)ccc21 | - | - | - | 70.8[fluorescence artefact?]
CC(=O)NC(CC(=O)NCCc1ccccc1)c1ccccc1 (stereo not drawn) | - | . | . | .
CNC(=S)N/N=C1\CC(c2ccccc2)Oc2ccccc21 (stereo not drawn) | - | - | - | -
CC(=O)c1ccc(NC(=O)/C(=C\c2cccs2)NC(=O)c2ccco2)cc1 | - | - | - | 88
CN(Cc1ccccc1)S(=O)(=O)c1nnc(NC(=O)c2ccc(F)cc2)s1 | - | . | . | .
COc1ccc(C(OC(=O)c2ccco2)C(=O)NC2CCCCC2)cc1 (stereo not drawn) | - | - | - | -
CCn1[nH]c(=O)c(=Nc2c(C)n(C)n(-c3ccccc3)c2=O)cc1-c1ccc(Cl)cc1 | - | - | - | 91[fluorescence artefact?]
Cn1c(=O)c2c(nc(NCCOc3ccc(C(C)(C)C)cc3)n2C)n(C)c1=O | - | - | 12.7 | -
O=C(CN1CCN(CCO)CC1)Nc1ccccc1 | - | - | - | 73
CCCCn1c(N)c(N(CC)C(=O)c2cccc(C)c2)c(=O)[nH]c1=O | - | . | . | .
CN1C(=O)/C(=C/c2ccccc2OCc2ccc(C(=O)O)cc2)NC1=S | - | - | - | -
CC(C)N1CCc2c(sc(NC(=O)c3ccc(C(=O)c4ccccc4)cc3)c2C(N)=O)C1 | 29.2 | . | . | .
Cc1nn(C(C)CC(=O)O)c(C)c1Br (stereo not drawn) | - | - | - | -
O=C(CSc1nccn(-c2ccc(F)c(F)c2)c1=O)NC1CCCC1 | - | . | . | .
Cc1cc(O)ccc1Nc1nc2ccccc2nc1Nc1ccc(O)cc1C | - | 56 | - | -
SMILES | dFosB activator | p47phox inh | Efa HMGR inh | 14-3-3 Bad inh
O=C(CSc1nc2ccccc2n1CCc1ccccc1)c1ccc(O)c(O)c1 | - | - | - | 93.7
COC(=O)COc1ccc(S(=O)(=O)Nc2ccccc2SC)cc1 | - | 91 | - | -
CC(C)CCC(O)(CCC(C)C)C(=O)NNc1ccccc1 | - | - | - | -
CCc1nc2c(c(=O)c3ccccc3n2C)c(=O)n1CCc1ccc(OC)cc1 | . | - | - | 88
CC1CCN(C(=O)/C(=C\c2ccco2)NC(=O)c2ccccc2)CC1 | - | . | . | .
O=C(/C=C/c1ccc2c(c1)OCO2)Nc1nc2ccccc2s1 | 19.2 | - | - | -
NNc1nc(Nc2ccccc2)nc(N2CCCCC2)n1 | - | - | - | -
CC1CCN(c2c(NCC3CCC(C(=O)N4CCCCC4)CC3)c(=O)c2=O)CC1 (stereo not drawn) | - | - | - | -
Cc1cc(C(=O)N2CCN(c3ccc([N+](=O)[O-])cc3)CC2)co1 | - | . | . | .
NS(=O)(=O)c1ccc(NC(=S)NC(=O)c2ccc3c(c2)OCO3)cc1 | - | - | - | -
NC(=O)C1CCN(CC(O)CSc2ccccc2)CC1 (stereo not drawn) | - | - | . | -
O=C(NC1CCN(Cc2ccccc2)CC1)c1ccc(Cn2c(=S)[nH]c3ccc(N4CCOCC4)cc3c2=O)cc1 | 34.2 | - | - | -
Cc1ccccc1C(=O)c1cccn1CC(=O)NC(C)c1ccc2c(c1)OCCO2 (stereo not drawn) | - | - | 12 | -
CCNC(=O)n1nccc1C(C)Oc1ccc(Cl)cc1 (stereo not drawn) | - | - | - | -
Cc1csc(=O)n1CCC(=O)OCc1nnc(-c2ccccc2Cl)o1 | - | . | . | .
Cc1cc(=O)oc2cc(OCC(=O)Nc3ccc(CN4CCOCC4)cc3)ccc12 | - | . | . | .
Cc1cn2c(N)c(/C=C3\C=Nc4ccccc43)c(=O)nc2s1 | 19 | - | . | -
CCOc1ccccc1N1CCN(C(=O)Nc2ccc(Cl)c(Cl)c2)CC1 | . | - | - | -
CC(C)OC(=O)c1cccc2c1C(=O)c1ccccc1-2 | - | 50 | . | -
COc1ccc(NC(=O)/C(=C/c2cccs2)NC(=O)c2ccco2)cc1 | - | - | . | -
CC(=O)Nc1nnc(SCC(=O)NCc2ccc3c(c2)OCO3)s1 | - | . | . | .
Nc1nc(N)c(C=Nc2ccc(Br)cc2)c(Nc2ccc(Br)cc2)n1 | 108 | - | . | -
Cc1ccccc1-n1c(SCC(=O)NCc2cccs2)nc2ccccc2c1=O | - | 30.4 | - | -
O=C(CSc1nnc(NC(=O)c2ccco2)s1)Nc1ccccc1F | - | - | - | -
O=C(Nc1ccc2c(c1)OCO2)C1CCCN1C(=O)Nc1cccc(F)c1 (stereo not drawn) | - | - | - | -
SMILES | dFosB activator | p47phox inh | Efa HMGR inh | 14-3-3 Bad inh
CCC(/C=C1\Sc2ccc(OC)cc2N1CC)=C\c1sc2ccc(OC)cc2[n+]1CCCS(=O)(=O)[O-] | 134 | - | - | -
Cc1ccc([N+](=O)[O-])cc1NC(=O)C[n+]1ccccc1 | - | - | 13.3 | -
COc1cc2c(cc1OC)CN(C(=S)NC(=O)c1ccccc1)CC2 | - | 31 | - | -
COc1ccc(S(=O)(=O)N2CCCC2)c(Cl)c1Cl | - | - | - | -
Cc1nn(-c2ccc(Cl)cc2)c(Cl)c1/C=N/NC(=O)c1ccc(NS(=O)(=O)c2cccs2)cc1 | - | . | . | .
NC(=S)NNC(=O)c1cccc(Br)c1 | . | - | 16.9 | -
Cc1ccc2nc3c(cc(C(=O)NCCc4ccccc4)c(=N)n3CCCN3CCOCC3)c(=O)n2c1 | - | . | . | .
COc1ccc(N2CC(C(=O)Nc3ccc([N+](=O)[O-])cc3Br)CC2=O)cc1 (stereo not drawn) | - | . | . | .
O=C(CCCCCNC(=O)N1CCn2c1nc1ccccc12)NCc1ccccc1 | - | . | . | .
Cc1ccc(S(=O)(=O)NNC(=O)C2Cc3c(ccc4ccccc34)O2)cc1 (stereo not drawn) | - | - | - | -
OCCCCNCc1cc(Br)ccc1OCc1ccccc1 | - | - | - | -
CC(=O)c1ccccc1OC(=O)CCN1C(=O)c2ccccc2C1=O | - | - | 13 | -
Cc1ccc(CN2CCN(Cc3ccccc3C(F)(F)F)CC2)cc1 | - | - | - | 80.5
CCOC(=O)CCCc1sc(N)nc1-c1[nH]c(=O)[nH]c1C | - | - | - | 80
CCOc1ccc(S(=O)(=O)Nc2ccccc2SC)cc1 | - | - | - | -
O=C(N/N=C/c1cccn1-c1ccc(O)cc1)c1cccc2ccccc12 | 22 | . | . | .
COC(=O)[C@]1(Cc2ccccc2)N[C@H](c2ccc(-c3ccccc3)cc2)[C@@H]2C(=O)N(C)C(=O)[C@@H]21 | - | . | . | .
